Data: PubChem BioAssay AID1619 (SRMLSC, 2009)
Among all 220,000 compounds or so, about 830 (0.38%) were called active. Only a sample is shown. Entries with a potency or affinity are not part of this list. Values without a mark were called inactive.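 How the source made its calls: active means compound inhibiting the enzyme by more than half at any dose during confirmatory dose-response retesting; inconclusive means strong single-dose inhibitors picked by rank but not retested; inactive means the rest.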

Molecular target: Leucine aminopeptidase (Plasmodium falciparum (isolate 3D7)) (UniProt Q8IL11)
Sequence (Q8IL11 whole entry, looked up): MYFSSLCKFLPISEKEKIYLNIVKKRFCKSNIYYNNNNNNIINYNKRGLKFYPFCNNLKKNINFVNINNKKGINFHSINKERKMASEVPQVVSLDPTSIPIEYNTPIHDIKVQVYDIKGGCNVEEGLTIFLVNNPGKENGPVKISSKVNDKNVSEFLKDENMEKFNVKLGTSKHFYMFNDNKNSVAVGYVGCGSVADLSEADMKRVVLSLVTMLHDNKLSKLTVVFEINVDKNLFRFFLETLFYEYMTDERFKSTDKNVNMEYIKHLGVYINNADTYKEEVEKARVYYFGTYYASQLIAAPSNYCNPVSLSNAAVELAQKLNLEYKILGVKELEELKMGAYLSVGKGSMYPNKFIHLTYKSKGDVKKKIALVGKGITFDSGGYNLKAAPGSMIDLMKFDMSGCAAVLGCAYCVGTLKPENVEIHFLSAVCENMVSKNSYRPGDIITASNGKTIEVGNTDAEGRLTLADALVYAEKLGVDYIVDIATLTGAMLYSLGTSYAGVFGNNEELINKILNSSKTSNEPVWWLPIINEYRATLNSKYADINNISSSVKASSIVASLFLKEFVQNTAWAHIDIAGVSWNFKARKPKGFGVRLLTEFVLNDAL
Assay: P. falciparum M17LAP inhibitors, primary screen, biochemical, fluorogenic H-Leu-NHMec substrate, 1536-well (AID 1619);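 further: plate controls were full reaction with DMSO carrier for no effect and no enzyme background for full effect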
Details: recombinant M17LAP, H-Leu-NHMec fluorogenic kinetic assay; at 30 µM; stronger effect = higher value

| Structure (SMILES) | inhibition [%] |
| --- | --- |
| O=C(Oc1ccc(Br)cc1C(=S)N1CCCC1)c1ccccc1F | -3.73 |
| CN=C1SC(CC(=O)Nc2ccc(N3CCOCC3)cc2)C(=O)N1C (configuration not stated) | -4.74 |
| CSCCC(NC(=O)c1cc(C)oc1C)C(=O)O (configuration not stated) | 5.74 |
| CSCCC(NC(=O)c1ccc(C)o1)C(=O)O (configuration not stated) | -6.5 |
| COC(=O)c1cccc(NC(=O)c2onc3c2CCCC3)c1 | 10.6 |
| Cc1cc(C(F)(F)F)nn1CC(=O)NNC(=S)Nc1ccc(Cl)cc1 | 19.4 |
| Cc1cc(C(=O)N/N=C/C=C/c2cccc([N+](=O)[O-])c2)n[nH]1 | 26.9 |
| CC(C)=N/N=C(/c1ccc([N+](=O)[O-])cc1)C12CN3CN(CN(C3)C1)C2 | 5.26 |
| CCOC(=O)c1c(NC(=O)C2C3C=CC(C3)C2C(=O)O)sc2c1CCCC2 (configuration not stated) | 42 |
| CCOC(=O)c1c(N)sc2c1CCC(CC)C2 (configuration not stated) | -12.2 |
| CCOC(=O)c1c(NC(=O)c2ccc(N3C(=O)C4C5C=CC(C5)C4C3=O)cc2)sc2c1CCCC2 (configuration not stated) | -6.59 |
| CCOC(=O)c1c(NS(C)(=O)=O)sc2c1CCC(C)C2 (configuration not stated) | 8.14 |
| CCOC(=O)c1c(NC(=O)C2C3CCC(O3)C2C(=O)O)sc2c1CCC(CC)C2 (configuration not stated) | 7.12 |
| CCOC(=O)c1c(NC(=S)Nc2ccccc2)sc2c1CCCCC2 | 3.6 |
| CCOC(=O)c1c(NC(=O)C2C3C=CC(C3)C2C(=O)O)sc2c1CC(C)(C)OC2 (configuration not stated) | 31.8 |
| CCOC(=O)c1c(N2C(=O)C3C4C=CC(C4)C3C2=O)sc2c1CCC(C)C2 (configuration not stated) | 2.96 |
| Cc1ccc(-n2c(SCC(=O)Nc3cc(C)on3)nc3c([nH]c4ccccc43)c2=O)cc1 | 4.1 |
| Cc1cc(C)n(CC(=O)c2cccc([N+](=O)[O-])c2)n1 | 7.13 |
| CNC(=O)c1nc(C)c(C2(C)CC(c3cccc([N+](=O)[O-])c3)=NO2)s1 (configuration not stated) | 11.9 |

| Structure (SMILES) | inhibition [%] |
| --- | --- |
| Cn1c(=O)n(C/C=C/c2ccccc2)c(=O)c2c1nc1n2CCCN1c1ccc(F)cc1 | -5.1 |
| O=C(C1=C[C@@H](c2ccc(Br)cc2)C[C@@H](OCCCCO)O1)N1CCN(Cc2ccccc2)CC1 | -0.63 |
| Cc1nn(C)cc1S(=O)(=O)N1CCN(Cc2ccc(F)cc2Cl)CC1 | 3.03 |
| CN1CCC(=NNC(=O)CN(c2cccc(Br)c2)S(C)(=O)=O)CC1 | 12.4 |
| CCOc1ccc(C(=O)NCc2ccccc2)cc1Br | 5.79 |
| CCOCCOC(=O)C1=C(C)N(C)C(=O)NC1c1cc(Cl)c(O)c(OC)c1 (configuration not stated) | 2.91 |
| NS(=O)(=O)c1ccc(NCC2COc3ccccc3O2)c([N+](=O)[O-])c1 (configuration not stated) | 0.14 |
| CCn1c(SCC(=O)c2ccc(NS(=O)(=O)c3ccccc3)cc2)nnc1-c1cccs1 | 37 |
| C=CCn1c(SCC(=O)O)nnc1-c1cccs1 | 0.97 |
| CCC(=O)Nc1ccc(C(=O)CSc2nnc(-c3ccccc3F)n2C2CC2)cc1 | 4.72 |
| Cc1ccccc1OCc1nc2ccccc2c(=O)n1N | -9.96 |
| COc1ccc(OC)c(S(=O)(=O)Nc2ccc(O)c(Sc3ncn[nH]3)c2)c1 | 38.9 |
| CCOc1ccc(S(=O)(=O)Nc2ccc(O)c(Sc3ncn[nH]3)c2)cc1 | 71.4 |
| Nc1c([N+](=O)[O-])cnnc1-c1ccccc1 | -9.73 |
| Cc1n[nH]c(C)c1CNCc1c(C(=O)N2CCCCCCC2)nc2ccc(Cl)cn12 | -4.57 |
| COc1ccc(NC(=O)CSc2nnc(NC(C)=O)s2)c([N+](=O)[O-])c1 | 11.8 |
| CCOc1ccc(/C=C2\SC(=S)N(C(C(=O)O)c3ccccc3)C2=O)cc1OC (configuration not stated) | 30.6 |
| COc1cc(/C=C2\SC(=S)N(NS(=O)(=O)c3ccccc3)C2=O)cc(OC)c1OC | 27.3 |
| CCOc1ccc(/C=C2\SC(=S)N(NS(=O)(=O)c3ccccc3)C2=O)cc1OC | 43.7 |

| Structure (SMILES) | inhibition [%] |
| --- | --- |
| COc1cc(/C=C2\SC(=S)N(NS(=O)(=O)c3ccc(C)cc3)C2=O)cc(OC)c1OC | 19.5 |
| CCOc1ccc(/C=C2\SC(=S)N(NS(=O)(=O)c3ccc(C)cc3)C2=O)cc1OC | 21.5 |
| CCOc1ccc(/C=C2/SC(=S)N(C(C(=O)O)c3ccccc3)C2=O)cc1OCC (configuration not stated) | 21.4 |
| COc1cc(=O)n(C)c2c(O)cccc12 | 4.51 |
| Cc1nnc(NC(=O)CSc2nnc(Cc3ccccc3)n2Cc2ccccc2)s1 | 14.2 |
| CCN(Cc1ccccc1)S(=O)(=O)c1ccc2c(c1)NC(=O)CC(=O)N2 | 0.95 |
| CCCCC1=CC2=CC(=O)C(C)(OC(=O)CC)C(=O)C2=CN1CCc1c[nH]c2ccccc12 (configuration not stated) | -3.57 |
| CCCn1c(=O)c(C(=O)N/N=C/c2ccc(F)cc2)c(O)c2ccccc21 | -4.04 |
| O=C(Cn1nc(-c2ccccc2)c2ccccc2c1=O)Nc1ccc2c(c1)nc1n2CCOC1 | -12.9 |
| C=CCn1c(N)cc(=O)nc1SCC(=O)Nc1ccccc1 | 20 |
| Nc1cc(=O)nc(SCC(=O)Nc2ccccc2)n1-c1ccccc1 | 22.1 |
| C=CCn1c(SCC(=O)Nc2cccc3ccccc23)nnc1-c1cnccn1 | 1.49 |
| C=CCn1c(SCC(=O)Nc2ccccc2OC)nc(O)c(CC)c1=O | 35.8 |
| Nc1cc(=O)nc(SCC(=O)Nc2cccc3ccccc23)n1CCc1ccccc1 | 43.5 |
| Cn1c(=O)c2c(nc(SCC(=O)Nc3ccccc3)n2C)n(C)c1=O | 0.43 |
| Cn1ccnc1SCC(=O)Nc1cccc2ccccc12 | 16.9 |
| C=CCn1c(N)cc(=O)nc1SCC(=O)Nc1ccc(C)cc1 | 23.5 |
| COc1cc2c(cc1NC(=O)/C=C/c1ccc([N+](=O)[O-])cc1)oc1ccccc12 | -1.67 |
| CC1=C/C(=N\NC(=O)c2ccc(O)cc2)CC1 | 12.2 |
